# Columns and labels:
# Assay in all cases: thermal shift delta Tm vs DMSO control; higher = stronger stabilization (binding)
# Conditions in all cases: 12.5 µM; protein concentration 2 µM
# LOC_OS02G45750-cb003 = tested on: LOC_OS02G45750-cb003
# Procedure, shortened: (§1)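 The melting temperature shift given here is a triplicate mean, measured against protein that received only DMSO. Melting temperatures came from Boltzmann fits of differential scanning fluorimetry data on E. coli-expressed, purified rice kinase domain constructs. Each 19.5 μl well contained 2 μM kinase, 100 mM potassium phosphate pH 7.5, 150 mM NaCl, 10% glycerol, 5 × SYPRO Orange and compound in DMSO. Plates were scanned from 25°C to 95°C at 0.05°C/s.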
# LOC_OS02G54510-cb004 = tested on: LOC_OS02G54510-cb004
# Procedure, shortened: as §1
# LOC_OS03G04050-cb001 = tested on: LOC_OS03G04050-cb001
# Procedure, shortened: as §1
# LOC_OS03G12390-cb001 = tested on: LOC_OS03G12390-cb001
# Procedure, shortened: as §1
# LOC_OS03G27990-cb004 = tested on: LOC_OS03G27990-cb004
# Procedure, shortened: as §1
# LOC_OS03G50450-cb001 = tested on: LOC_OS03G50450-cb001
# Procedure, shortened: as §1
# LOC_OS03G50810-cb003 = tested on: LOC_OS03G50810-cb003
# Procedure, shortened: as §1
# LOC_OS04G35114-cb001 = tested on: LOC_OS04G35114-cb001
# Procedure, shortened: as §1
# LOC_OS04G38480-cb003 = tested on: T1, LOC_OS04G38480-cb003
# T1 sequence (whole entry): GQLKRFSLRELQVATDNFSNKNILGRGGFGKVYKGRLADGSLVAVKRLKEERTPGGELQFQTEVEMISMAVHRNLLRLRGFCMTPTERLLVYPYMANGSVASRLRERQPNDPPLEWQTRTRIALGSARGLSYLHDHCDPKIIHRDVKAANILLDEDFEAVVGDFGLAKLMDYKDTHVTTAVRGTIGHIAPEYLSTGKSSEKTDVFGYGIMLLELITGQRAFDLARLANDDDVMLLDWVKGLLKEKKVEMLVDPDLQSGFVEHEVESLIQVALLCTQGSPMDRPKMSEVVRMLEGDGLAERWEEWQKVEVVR
# Procedure, shortened: as §1
# LOC_OS04G41100-cb001 = tested on: T2, LOC_OS04G41100-cb001
# T2 sequence (whole entry): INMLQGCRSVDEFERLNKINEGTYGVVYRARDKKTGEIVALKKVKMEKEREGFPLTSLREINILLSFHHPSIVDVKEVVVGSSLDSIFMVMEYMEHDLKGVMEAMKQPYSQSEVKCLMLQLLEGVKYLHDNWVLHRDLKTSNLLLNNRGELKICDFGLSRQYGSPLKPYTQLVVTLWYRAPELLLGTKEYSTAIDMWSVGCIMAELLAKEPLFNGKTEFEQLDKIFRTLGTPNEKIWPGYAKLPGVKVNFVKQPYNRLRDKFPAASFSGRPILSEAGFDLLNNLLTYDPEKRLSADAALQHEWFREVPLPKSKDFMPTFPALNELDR
# Procedure, shortened: as §1
# LOC_OS04G57630-cb004 = tested on: LOC_OS04G57630-cb004
# Procedure, shortened: as §1
# LOC_OS05G07850-cb002 = tested on: LOC_OS05G07850-cb002
# Procedure, shortened: as §1
# LOC_OS05G16824-cb004 = tested on: LOC_OS05G16824-cb004
# Procedure, shortened: as §1
# LOC_OS05G28520-cb001 = tested on: LOC_OS05G28520-cb001
# Procedure, shortened: as §1
# LOC_OS05G30820-cb001 = tested on: LOC_OS05G30820-cb001
# Procedure, shortened: as §1
# LOC_OS05G43570-cb004 = tested on: LOC_OS05G43570-cb004
# Procedure, shortened: as §1
# LOC_OS06G16330-cb003 = tested on: LOC_OS06G16330-cb003
# Chain of LOC_OS06G16330-cb003 (as listed by the source): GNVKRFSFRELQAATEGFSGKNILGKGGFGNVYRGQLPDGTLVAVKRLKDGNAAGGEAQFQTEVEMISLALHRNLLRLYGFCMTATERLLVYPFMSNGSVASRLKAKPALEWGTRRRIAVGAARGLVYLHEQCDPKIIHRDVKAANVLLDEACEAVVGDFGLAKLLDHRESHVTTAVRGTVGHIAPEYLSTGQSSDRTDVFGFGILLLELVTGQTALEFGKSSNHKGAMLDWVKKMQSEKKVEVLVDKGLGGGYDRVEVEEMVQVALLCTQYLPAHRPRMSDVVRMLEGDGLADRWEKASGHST
# Procedure, shortened: as §1
# LOC_OS06G22820-cb001 = tested on: T3, LOC_OS06G22820-cb001
# T3 sequence (whole entry): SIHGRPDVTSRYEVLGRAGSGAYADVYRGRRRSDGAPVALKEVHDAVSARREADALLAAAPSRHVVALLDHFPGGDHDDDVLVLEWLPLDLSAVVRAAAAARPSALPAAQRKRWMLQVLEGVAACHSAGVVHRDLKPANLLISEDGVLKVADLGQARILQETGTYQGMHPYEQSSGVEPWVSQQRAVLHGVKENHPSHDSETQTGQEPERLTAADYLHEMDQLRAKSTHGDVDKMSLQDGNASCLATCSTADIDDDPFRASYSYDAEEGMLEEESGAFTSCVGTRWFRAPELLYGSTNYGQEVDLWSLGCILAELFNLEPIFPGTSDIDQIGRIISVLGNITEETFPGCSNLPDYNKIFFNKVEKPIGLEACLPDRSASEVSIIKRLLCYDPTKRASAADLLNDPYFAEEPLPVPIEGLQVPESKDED
# Procedure, shortened: as §1
# LOC_OS07G06570-cb004 = tested on: LOC_OS07G06570-cb004
# Procedure, shortened: as §1
# LOC_OS07G07230-cb001 = tested on: LOC_OS07G07230-cb001
# Procedure, shortened: as §1
SMILES,thermal shift delta Tm (LOC_OS02G45750-cb003),thermal shift delta Tm (LOC_OS02G54510-cb004),thermal shift delta Tm (LOC_OS03G04050-cb001),thermal shift delta Tm (LOC_OS03G12390-cb001),thermal shift delta Tm (LOC_OS03G27990-cb004),thermal shift delta Tm (LOC_OS03G50450-cb001),thermal shift delta Tm (LOC_OS03G50810-cb003),thermal shift delta Tm (LOC_OS04G35114-cb001),thermal shift delta Tm (LOC_OS04G38480-cb003),thermal shift delta Tm (LOC_OS04G41100-cb001),thermal shift delta Tm (LOC_OS04G57630-cb004),thermal shift delta Tm (LOC_OS05G07850-cb002),thermal shift delta Tm (LOC_OS05G16824-cb004),thermal shift delta Tm (LOC_OS05G28520-cb001),thermal shift delta Tm (LOC_OS05G30820-cb001),thermal shift delta Tm (LOC_OS05G43570-cb004),thermal shift delta Tm (LOC_OS06G16330-cb003),thermal shift delta Tm (LOC_OS06G22820-cb001),thermal shift delta Tm (LOC_OS07G06570-cb004),thermal shift delta Tm (LOC_OS07G07230-cb001)
COc1cc2nccc(Oc3ccc(NC(=O)C4(C(=O)Nc5ccc(F)cc5)CC4)cc3)c2cc1OC [Cabozantinib malate (XL184)],0.86 °C,0.27 °C,0.7 °C,0.1 °C,0.34 °C,0.45 °C,0.59 °C,0.52 °C,1.59 °C,0.69 °C,0.66 °C,10.2 °C,-1.18 °C,1.86 °C,0.41 °C,0.69 °C,1.53 °C,0.93 °C,1.5 °C,-0.02 °C
C=CC(=O)Nc1cccc(Oc2nc(Nc3ccc(N4CCN(C)CC4)cc3)nc3ccsc23)c1,1.44 °C,0.64 °C,0.99 °C,1.24 °C,1.38 °C,1.3 °C,1.96 °C,2.13 °C,2.26 °C,0.71 °C,1.01 °C,8.37 °C,2.38 °C,2.64 °C,1.14 °C,1.26 °C,3.14 °C,0.83 °C,2.96 °C,1.41 °C
COc1cc(CCc2cc(NC(=O)c3ccc(N4CC(C)NC(C)C4)cc3)n[nH]2)cc(OC)c1 (stereo not given),7.06 °C,0.23 °C,0.27 °C,1.22 °C,1.11 °C,0.29 °C,4.8 °C,5.76 °C,0.62 °C,1.99 °C,2.33 °C,3.41 °C,4.73 °C,6.65 °C,0.59 °C,0.4 °C,2.54 °C,0.35 °C,0 °C,-0.08 °C
O=C1NC(=O)/C(=C/c2cccc(C(F)(F)F)c2)S1,0.26 °C,0.26 °C,0.76 °C,0.17 °C,0.26 °C,0.29 °C,0.08 °C,0.62 °C,-0.19 °C,0.43 °C,0.39 °C,1.33 °C,-0.21 °C,0.59 °C,0.46 °C,0.27 °C,0.26 °C,0.44 °C,0.68 °C,0.58 °C
CCN1CCN(Cc2ccc(-c3cc4c(N[C@H](C)c5ccccc5)ncnc4[nH]3)cc2)CC1,6.37 °C,0.94 °C,-0.21 °C,1.63 °C,2.76 °C,0.56 °C,1.13 °C,3.16 °C,1.7 °C,0.38 °C,0.95 °C,5.78 °C,3.87 °C,1 °C,0.48 °C,0.5 °C,4.68 °C,0.76 °C,1.03 °C,0.13 °C

# Source: the supplement of paper PMC9694430
